From the supplement of paper PMC7380943
Where a name gives a salt, the structure may show the parent alone. ± gives the standard deviation of the averaged measurements.

Test system: CLZ3 (HCA2 human fibroblast dual HR-NHEJ reporter)
Assay: NHEJ repair efficiency (GFP+ cells) relative to control (log10 fold); higher = more non-homologous end joining
Details: 5 µM; doxycycline 0.5 ug/mL
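Note: compound given one day ahead of doxycycline, which switches on I-SceI endonuclease to cut the chromosomally integrated reporter and create DSBs.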

| SMILES | NHEJ repair efficiency (log10) |
| --- | --- |
| CC(C)=CCC12Oc3cc(O)ccc3C1(O)Oc1cc(O)c([C@H]3C=C(C)C[C@@H](c4ccc(O)cc4O)[C@@H]3C(=O)c3ccc(O)cc3O)c(O)c1C2=O (some centres undefined) [Sanggenon D] | -0.0219 |
| COC(=O)C1=CO[C@@H](O[C@@H]2O[C@H](CO)[C@@H](O)[C@H](O)[C@H]2O)[C@H]2[C@@H]1[C@H](O)C[C@]2(C)O [Shanzhiside methylester] | 0.193 |
| C/C=C/C#CC#C[C@@H](O)[C@@H](/C=C/CCCO)O[C@@H]1O[C@H](CO)[C@@H](O)[C@H](O)[C@H]1O [Lobetyolin] | 0.048 |
| O=c1c(-c2ccc(O[C@@H]3O[C@H](CO)[C@@H](O)[C@H](O)[C@H]3O)cc2)coc2cc(O)cc(O)c12 [Sophoricoside] | 0.185 |
| COc1ccc(/C=C/c2cc(O)cc(O[C@@H]3O[C@H](CO)[C@@H](O)[C@H](O)[C@H]3O)c2)cc1 [Desoxyrhaponticin] | 0.161 |
| OCC1=C[C@@H](O)[C@]2(O[C@@H]3O[C@H](CO)[C@@H](O)[C@H](O)[C@H]3O)C=CO[C@@H](O[C@@H]3O[C@H](CO)[C@@H](O)[C@H](O)[C@H]3O)[C@H]12 [Melittoside] | -0.134 |
| CC1(C)[C@@H](O)CC[C@]2(C)[C@H]3CC=C4[C@@H]5C[C@@]6(C)C[C@H](OC6=O)[C@]5(C)CC[C@@]4(C)[C@]3(C)CC[C@@H]12 [Wilforlide A] | -0.137 |
| C[C@@H]1O[C@@H](Oc2c(-c3ccc(O)c(O)c3)oc3cc(O)cc(O)c3c2=O)[C@H](O)[C@H](O)[C@H]1O [Quercitrin] | -0.0507 |
| O=C(OCC1=C[C@@H](O)[C@@H]2C=CO[C@@H](O[C@@H]3O[C@H](CO)[C@@H](O)[C@H](O)[C@H]3O)[C@H]12)c1ccc(O)cc1 [Agnuside] | -0.062 |
| C=C1CCC[C@]2(C)C[C@]3(O)OC(=O)C(C)=C3C[C@@H]12 [Atractylenolide Ⅲ] | 0.0709 |
| Cn1c(=O)c2nc[nH]c2n(C)c1=O [Theophylline] | 0.0481 |
| C/C=C1\[C@H]2C=C(C)C[C@]1(N)c1ccc(=O)[nH]c1C2 [Huperzine-A] | 0.0591 |
| O=C(O)Cc1c(C=CC(=O)OC(Cc2ccc(O)c(O)c2)C(=O)O)ccc(O)c1O (centres undefined) [Salvianolic Acid D] | -0.0658 |
| CC(C)[C@@H]1[C@H]2OC(=O)[C@@H]1[C@@H]1CC[C@@H]3CN(C)[C@H]2[C@@]31C [Dendrobine] | 0.165 |
| Cn1c(=O)c2c(ncn2CC(O)CO)n(C)c1=O (centres undefined) [Diprophylline] | 0.137 |
| COc1cc([C@H]2OC[C@H]3[C@@H]2CO[C@H]3c2ccc(OC)c(OC)c2)ccc1O [Phillygenin] | 0.129 |
| COc1ccc(C[C@H]2COC(=O)[C@@H]2Cc2ccc(O[C@@H]3O[C@H](CO)[C@@H](O)[C@H](O)[C@H]3O)c(OC)c2)cc1OC [Arctiin] | -0.18724 ± 8.6e-05 |
| C[C@@H]1O[C@@H](O[C@H]2[C@H](Oc3cc(O)c(C(=O)CCc4ccc(O)cc4)c(O)c3)O[C@H](CO)[C@@H](O)[C@@H]2O)[C@H](O)[C@H](O)[C@H]1O | -0.0363 |
| O=C1C=C2C=C[C@@H](O)[C@H](O)[C@H]2O1 [Griffonilide] | 0.0786 |
| C=CC1=C(C)/C(=C/c2[nH]c(Cc3[nH]c(/C=C4\NC(=O)C(C)=C4C=C)c(C)c3CCC(=O)O)c(CCC(=O)O)c2C)NC1=O [Bilirubin] | -0.0874 |

| SMILES | NHEJ repair efficiency (log10) |
| --- | --- |
| COc1c2occc2cc2ccc(=O)oc12 [Xanthotoxin] | -0.261 |
| C[C@@H]1O[C@@H](O[C@H]2[C@H](O[C@H]3CC[C@@]4(C)[C@@H](CC[C@]5(C)[C@@H]4CC=C4[C@@H]6CC(C)(C)CC[C@]6(C(=O)O[C@@H]6O[C@H](CO[C@@H]7O[C@H](CO)[C@@H](O)[C@H](O)[C@H]7O)[C@@H](O)[C@H](O)[C@H]6O)CC[C@]45C)[C@]3(C)CO)OC[C@H](O)[C@@H]2O)[C@H](O)[C@H](O[C@@H]2O[C@H](CO)[C@@H](O)[C@H](O)[C@H]2O)[C@H]1O [Macranthoidin A] | -0.155 |
| O=c1cc(-c2ccc(O)c(O)c2)oc2cc(O)c([C@@H]3O[C@H](CO)[C@@H](O)[C@H](O)[C@H]3O)c(O)c12 [Isoorientin] | -0.0953 |
| O=C1c2c(O)cccc2C([C@@H]2O[C@H](CO)[C@@H](O)[C@H](O)[C@H]2O)c2cc(CO)cc(O)c21 (some centres undefined) [Barbaloin] | 0.0217 |
| COc1cc(OC)c2ccc(=O)oc2c1 [5,7-Dimethoxycoumarin] | 0.0653 |
| OC[C@H]1NC[C@H](O)[C@@H](O)[C@@H]1O [1-Deoxynojirimycin] | 0.0355 |
| O=C(C=Cc1ccc(O)c(O)c1)O[C@H]1[C@H](O)C[C@](O)(C(=O)O)C[C@H]1OC(=O)C=Cc1ccc(O)c(O)c1 [Isochlorogenic Acid C (4,5-Di-O-Caffeoylquinic Acid)] | 0.021 |
| COc1cc(/C=C/C(=O)CC(=O)/C=C/c2ccc(O)c(OC)c2)ccc1O [Curcumin] | 0.317 |
| O=C1c2c(O)cc(O)cc2OC(c2ccc(O)c(O)c2)C1O (centres undefined) [Taxifolin] | -0.132 |
| OC[C@H]1O[C@@H](Oc2ccc(O)cc2)[C@H](O)[C@@H](O)[C@@H]1O [Arbutin] | -0.0725 |
| NC(=O)c1cccnc1 [Nicotinamide] | 0.139 |
| COc1ccc(C(C)=O)c(O)c1 [Paeonol] | 0.076 |
| CC(C)(C)NCC(O)c1ccc(O)c(CO)c1 (centres undefined) [Salbutamol Sulfate] | -0.0861 |
| O=C1C[C@@H](c2ccc(O)c(O)c2)Oc2cc(O)cc(O)c21 [Eriodictyol] | -0.0055 |
| COc1cc(/C=C/C(=O)O)ccc1O [Ferulaic Acid] | -0.0555 |
| COc1c2ccoc2cc2oc(=O)ccc12 [Bergapten] | -0.153 |
| COc1c(O[C@@H]2O[C@H](CO)[C@@H](O)[C@H](O)[C@H]2O)cc2oc(-c3ccc(O)cc3)cc(=O)c2c1O [Homoplantaginin] | 0.0189 ± 0.062 |
| O=c1oc2c(O)c(O)cc3c(=O)oc4c(O)c(O)cc1c4c23 [Ellagic acid] | 0.0142 |
| COc1ccc(-c2cc(=O)c3c(O)cc(O[C@@H]4O[C@H](CO[C@@H]5O[C@@H](C)[C@H](O)[C@@H](O)[C@H]5O)[C@@H](O)[C@H](O)[C@H]4O)cc3o2)cc1O [Diosmin] | -0.157 |
